The structures appear in SMILES notation. Screen size: about 63,000 compounds; about 1,100 (1.7%) were called active. Many of the other results were omitted from the sample, so actives are more common in it than they were. Potency and affinity values are given separately. Unmarked numbers belong to inactive results. Rule as the data show it: active = cytotoxicity above about 50%; inactive = the rest.

The test in a line: HPDE-C7 pancreatic duct cell viability loss – fluorescence, HTS (AID 430).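 Also: cells exposed to compound for 48 hours before viability readout; 0% = vehicle and 100% = reference cytotoxic drug.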 The following applies: HPDE-C7 pancreatic duct cells viability, at 10 µM, active compounds read high.
`CC(NS(=O)(=O)c1ccc(OCC(=O)N2CCOCC2)c(Cl)c1)c1ccccc1` (stereo not given): the cytotoxicity is 3.2%.
As to `CC1CN(c2nc3ccccn3c(=O)c2/C=C(\C#N)S(=O)(=O)c2ccccc2)CC(C)O1` (stereo not given), the cytotoxicity is -12.3%.
On to `CCOC(=O)C(C)Sc1nc2ccccc2c(=O)n1CC` (stereo not given), for which the cytotoxicity is -15.7%.
Then `O=C(O)c1ccc(OCc2occc2C(=O)O)cc1`, with -2.7%.
In the case of `CCN(CC)CCNC(=O)Cn1nc(Cc2ccccc2)c2ccccc2c1=O`, the cytotoxicity is -4.7%.
As for `COCCNc1ncnc2c1cnn2-c1ccc(Cl)cc1`, the cytotoxicity was 4.6%.
Then `O=C(NCc1ccccn1)c1coc(=O)c(Br)c1`, with 52.2% (active).
For the compound `CCCCCCc1cc2cc(C(=O)NC)c(=N)oc2cc1O`, the cytotoxicity was 19.4%.
With `COc1ccc(S(=O)(=O)N2CCOCC2)c(Cl)c1Cl`, the cytotoxicity was -17.3%.
Then `CCn1c(SCC#N)nc2c(c1=O)C1(CCCC1)Cc1ccccc1-2`, with 41.8%; and `CCNC(=O)C1CC(=O)N(Cc2ccc3c(c2)OCO3)C(=Nc2ccc(OCC)cc2)S1` (stereo not given), with -4.1%.
For `O=C(CN1CCOc2ccccc21)N1CCCC1`, the cytotoxicity was 4.1%.
Under `O=C1c2oc3ccccc3c(=O)c2C(c2cccc(O)c2)N1CCCN1CCOCC1` (stereo not given) stands -13.7%.
As to `CCOc1ccccc1C1CC(=O)Nc2cc(OC)c(OC)c(OC)c21` (stereo not given), the cytotoxicity was -16.2%.
Under `O=S(=O)(Nc1nnc(-c2ccccc2)s1)c1ccc(Cl)cc1` stands 8.8%.
Turning to `O=C(OCc1ccc(F)cc1Cl)c1ccccn1`, the cytotoxicity was 4.8%.
For the compound `CCC(c1nnnn1C1CCCCC1)N(Cc1ccco1)Cc1cc2ccc(OC)cc2[nH]c1=O` (stereo not given), the cytotoxicity is 56.8% (active).
Then `Cn1c(CCCOc2ccc(Cl)cc2Cl)nnc1SCC(=O)Nc1nccs1`, with 1%.
In the case of `Cc1cccc(-c2noc(CN(C(=O)CCc3ccccc3)C(C)C)n2)c1`, the cytotoxicity is -16.1%.
Then `CCCOCCOC(=O)C1=C(C)NC(=O)NC1c1cc(Cl)c(O)c(OC)c1` (stereo not given), with -9.1%; and `CCOC(=O)c1ccc(N2C(=O)C(C)=C(C)C2=O)cc1`, with -4.6%; and `Cc1cccc(-c2nnc(NC(=O)c3ccc(Cl)cc3)o2)c1`, with 79.5% (active).
Then `Cc1ccc(C)c(CN2CCCNC2=O)c1`, with -5.7%; and `CC1(C)CC(=O)c2sc(NC(=O)CN3C(=O)CCC3=O)nc2C1`, with -5.4%; and `O=C(OCCN1CCOCC1)c1cccnc1`, with 0.3%.
Then `Cn1c(Cl)cnc1C1CC(=O)c2cc(Cl)ccc2O1` (stereo not given), with 69.6% (active); and `Cc1ccc(NC(=O)CSc2nnc(Cn3c(=O)sc4ccccc43)n2C)cc1Cl`, with -0.9%; and `Cc1ccc(/C(O)=C2/C(=O)C(=O)N(Cc3cccnc3)C2c2ccccn2)cc1` (stereo not given), with 10.4%.
Regarding `COc1ccc(C(NC(=O)c2ccco2)c2ccc(OC)c(OC)c2)cc1OC`, the cytotoxicity was -8.3%.
Then `COc1ccc(CNc2oc(COc3ccccc3)nc2C#N)cc1`, with 0.5%; and `CCOC(=O)C(C)Oc1cccc2c(=O)n(CC(=O)NCc3ccco3)ccc12` (stereo not given), with 65.7% (active).
Then `COc1ccc(-c2nnc(NC(=O)c3ccc(S(=O)(=O)N4CCCc5ccccc54)cc3)o2)cc1`, with 53.1% (active); and `CCNC(=O)CCC(=O)Nc1cc(Cl)ccc1C`, with -6.9%.
Then `O=C(Nc1ccc2c(c1)OCO2)Oc1ccccc1`, with -9.1%; and `Nc1nc(-c2ccccc2)cc(N2CCCCC2)n1`, with 50.6% (active).
In the case of `Cc1nc(N2CCC(C)CC2)c2c(C)c(C(=O)O)sc2n1`, the cytotoxicity was -38.1%.
Then `CCOC(=O)c1[nH]c(C)c(C(=O)Nc2ccc(F)cc2)c1C`, with -4.5%; and `COC(=O)c1c(C)oc(C)c(C(=O)OC)c1=O`, with 1.7%.
`COc1cc2c(=O)n(Cc3ccco3)c(=O)n(CC(=O)c3cccc(Br)c3)c2cc1OC`: the cytotoxicity was 55% (active).
Under `CCn1c(-c2ccco2)nc2ccccc21` stands 6.2%; under `O=C(Nc1ccccc1-c1nc2ccccc2o1)c1ccc2c(c1)OCCO2`, 77.2% (active); under `O=C(O)CCCC(=O)Nc1ccccc1Br`, 5.7%.
Then `COc1ccc(-c2c(C#N)c(SCc3c(C)noc3C)nc3c2C(=O)CC(C)(C)C3)cc1`, with -11%; and `CCCCN(C)S(=O)(=O)c1ccc(C(=O)Nc2nnc(CSC)o2)cc1`, with 11.6%.
Then `CCOc1ccc(NS(=O)(=O)c2cc(Cl)ccc2OC)cc1`, with -8.2%.
Consider `COc1ccc(N2CCN(C(=O)CCNS(=O)(=O)c3ccc(Br)s3)CC2)cc1`, for which the cytotoxicity is -17.4%.
In the case of `O=C1NC(NS(=O)(=O)c2ccccc2)(C(F)(F)F)C(=O)N1Cc1cccnc1` (stereo not given), the cytotoxicity is -8.4%.
Turning to `Cc1cccc2cc(CN(Cc3ccc(F)cc3)C(=O)N(C)C)c3nnnn3c12`, the cytotoxicity is 5.9%.
Consider `COc1cc(C2=NOC(C(=O)NCc3ccco3)C2)cc(OC)c1OC` (stereo not given), for which the cytotoxicity was 32.6%.
On to `O=C(Nc1ccc(N2CCN(C(=O)c3ccccc3)CC2)c(Cl)c1)c1ccco1`, for which the cytotoxicity was -7.6%.
Under `COc1cccc(C(=O)Nc2nnc(-c3ccc(Cl)cc3)o2)c1` stands 85.7% (active); under `CNc1sc(C(=O)c2cccs2)c(N)c1-c1nc2ccccc2s1`, 33.3%.
Then `CCN(CC)C(=O)C1CCCN(C/C(C)=C/c2ccccc2)C1` (stereo not given), with -8.8%; and `CC1(C)Cc2nc3oc4c(=S)nc[nH]c4c3cc2CO1`, with -4.7%; and `Nc1cc(N)cc(-c2nc3ccccc3o2)c1`, with 18.2%.
Then `CCn1c(SCC(=O)Nc2ccc3c(c2)OCO3)nc2c1c(=O)n(C)c(=O)n2C`, with -19.3%.
Take `Cc1cc(C)c2nc(-c3ccccn3)cc(C(=O)Nc3cc(C)on3)c2c1`: the cytotoxicity was 6.6%.
Under `Cn1c(SCc2c(F)cccc2Cl)nnc1-c1cccs1` stands -2.8%.
Regarding `Fc1ccc(-c2nnc(-c3ccc(Cl)cc3Cl)o2)cc1`, the cytotoxicity is 1.1%.
Under `Cn1cccc1Cc1nnc(SCC(=O)NCC2CCCO2)n1-c1ccc(F)cc1` (stereo not given) stands 0.9%.

These data come from PubChem BioAssay AID430 (Sanford-Burnham Center for Chemical Genomics, 2006).
